Source: PubChem BioAssay AID1712 (National Center for Advancing Translational Sciences (NCATS), 2009)
Results filed as inconclusive are left out. Activity calls are given as the source filed them. The call rests on the fitted dose curve; in most records, active means well fitted curve in the direction sought with a large enough effect; inconclusive means small, poorly fitted or top-dose-only effect, or effect the other way, or another doubt; inactive means no such curve, though single readings can be large or run the other way.

These compounds were tested against Amyloid-beta precursor protein (Homo sapiens) (UniProt P05067) (assay: Assay for Inhibitors of the fibrillization of the Beta-Amyloid Protein Fragment, A-beta 1-42). Conditions: A-beta 1-42 fibrillization, ThT fluorescence, 4 h; series mostly up to 80 µM.
Amyloid-beta precursor protein (Homo sapiens), sequence (P05067 whole entry, looked up, the tested form may be a part): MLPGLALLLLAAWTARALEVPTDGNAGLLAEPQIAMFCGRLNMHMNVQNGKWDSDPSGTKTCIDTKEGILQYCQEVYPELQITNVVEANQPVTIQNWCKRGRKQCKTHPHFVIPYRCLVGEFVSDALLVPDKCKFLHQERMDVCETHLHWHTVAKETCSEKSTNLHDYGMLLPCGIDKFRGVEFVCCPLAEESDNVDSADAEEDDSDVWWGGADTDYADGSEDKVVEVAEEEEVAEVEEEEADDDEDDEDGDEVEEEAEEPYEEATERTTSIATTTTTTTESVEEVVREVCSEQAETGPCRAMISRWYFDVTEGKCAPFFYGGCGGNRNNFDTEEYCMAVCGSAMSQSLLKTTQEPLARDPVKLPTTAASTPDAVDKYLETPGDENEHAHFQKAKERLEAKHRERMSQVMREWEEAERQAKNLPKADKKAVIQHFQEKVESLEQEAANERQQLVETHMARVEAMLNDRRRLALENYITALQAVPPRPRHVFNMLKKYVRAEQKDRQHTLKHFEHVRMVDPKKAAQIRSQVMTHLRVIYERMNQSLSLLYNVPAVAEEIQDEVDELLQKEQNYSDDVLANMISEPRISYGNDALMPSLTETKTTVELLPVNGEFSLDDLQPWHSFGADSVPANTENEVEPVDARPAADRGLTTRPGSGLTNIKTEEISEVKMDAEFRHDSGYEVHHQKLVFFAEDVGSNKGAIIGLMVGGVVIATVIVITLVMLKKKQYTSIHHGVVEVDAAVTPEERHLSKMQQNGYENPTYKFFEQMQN
Description: NIH Molecular Libraries Probe Production Network [MLPCN] NIH Chemical Genomics Center [NCGC] MLPCN Grant: X01 MH083262-01 Assay Provider: Carlo Ballatore, University of Pennsylvania NCGC Assay Overview: The microtubule-associated protein tau is an abundant protein in the axons of neurons that stabilizes microtubules. With its ability to modulate microtubule dynamics, tau contributes directly or indirectly, to key structural and regulatory cellular functions. Particularly important is the influence tau exerts on axonal transport, which allows signaling molecules, trophic factors and other essential cellular constituents to travel along the axons. Under pathological conditions, tau becomes sequestered into insoluble aggregates called neurofibrillary tangles. This phenomenon is believed to have pathological consequences by promoting axonal transport deficits that ultimately lead to synaptic dysfunction and neuronal loss. Beta-amyloid protein undergoes a similar type of aggregation as tau and is implicated in the pathology of Alzheimer's disease. To examine the selectivity of tau fibrillization inhibitors, compounds were tested in an in vitro assay for fibrillization of the beta-amyloid fragment, A-beta 1-42. Crystal, A. S., Giasson, B. I., Crowe, A., Kung, M. P., Zhuang, Z. P., Trojanowski, J. Q., and Lee, V. M. Y. (2003) Journal of Neurochemistry 86, 1359-1368.
NCGC Assay Protocol Summary: Synthetic A-beta 1-42 aliquots were reconstituted to 2 mg/ml in DMSO and then diluted to 15 uM in 25 mM Tris, pH 7.0 buffer to which test compound was added at 50 uM final concentration, or at several concentrations ranging from 0.16-40 uM. The reaction mixtures were dispensed at 25 ul/well into a 384-well plate and then incubated at 37 C for 4 hrs. Upon completion of the reaction, 25 ul of 25 uM ThT was added to each well followed by ThT fluorescence readings as described above for K18PL.

outcome, inactive:
COc1ccc(NC(=O)CSc2nnc(CCC(=O)Nc3ccc(C)c(Cl)c3)n2C)cc1
CC(=O)Nc1sc(C)c2cnn(-c3ccccc3)c(=O)c12
Nc1nn(-c2ccccc2)c(=O)c2c(N)scc12
CCOC(=O)c1ccc(-n2nc(C(=O)OCC)c3csc(N)c3c2=O)cc1
CCOC(=O)c1nn(-c2ccccc2)c(=O)c2c(N)scc12
NC(=O)c1nn(-c2ccccc2)c(=O)c2c(N)scc12
Nc1scc2c(CO)nn(-c3ccccc3)c(=O)c12
CCOC(=O)c1nn(-c2ccccc2F)c(=O)c2c(N)scc12
COc1ccc(-n2nc(C(=O)O)c3csc(N)c3c2=O)cc1
Cc1ccc(S(=O)(=O)N2CCN(c3nc(-c4ccccc4)nc4ccccc34)CC2)cc1
CCOC(=O)c1nn(-c2ccc(C)c(C)c2)c(=O)c2c(N)scc12
O=S(=O)(c1ccc2c(c1)OCCO2)N1CCN(c2nc(-c3ccccc3)nc3ccccc23)CC1
Nc1scc2c(C(=O)N3CCOCC3)nn(-c3ccccc3)c(=O)c12
